Reference: PubChem BioAssay (NCI)
Values joined by “and” are separate entries in the source; they are usually repeats but may differ in a detail not shown here. Identical values can stand only once. This is part of a sample that, as a whole, favours compounds with a hit. Of some 83,000 tested, about 20% had one in any assay.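 Treatment: one concentration, 48 hours, 96-well format. Scoring: percent growth, with anything below 10 considered active.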

Legend:
Assay in all cases: NCI-60 one-dose screen, 48 h (100 = growth as untreated, 0 = no growth, -100 = all killed)
Details in all cases: 10 µM unless noted
NCI-H23 lung = test system: NCI-H23 lung
NCI-H226 lung = test system: NCI-H226 lung
NCI-H322M lung = test system: NCI-H322M lung
HOP-62 NSCLC = test system: HOP-62 NSCLC
NCI-H460 lung = test system: NCI-H460 lung
HOP-92 NSCLC = test system: HOP-92 NSCLC
NCI-H522 lung = test system: NCI-H522 lung
A549/ATCC NSCLC = test system: A549/ATCC NSCLC
786-0 renal = test system: 786-0 renal
COLO 205 colon = test system: COLO 205 colon
DU-145 prostate = test system: DU-145 prostate
K-562 leukemia = test system: K-562 leukemia
MALME-3M melanoma = test system: MALME-3M melanoma
MDA-MB-231 breast = test system: MDA-MB-231 breast
RXF 393 renal = test system: RXF 393 renal
SF-268 CNS = test system: SF-268 CNS
SF-295 CNS = test system: SF-295 CNS
SF-539 CNS = test system: SF-539 CNS
UACC-257 melanoma = test system: UACC-257 melanoma
M14 melanoma = test system: M14 melanoma

Measured: growth

O=c1[nH]c(=O)c2[nH]c(=O)[nH]c2[nH]1
inactive: NCI-H23 lung 92.8% | NCI-H226 lung 93.2% | NCI-H322M lung 101% | HOP-62 NSCLC 105% | NCI-H460 lung 104% | HOP-92 NSCLC 89.9% | NCI-H522 lung 112% | A549/ATCC NSCLC 104% | 786-0 renal 94.2% | COLO 205 colon 105% | DU-145 prostate 107% | K-562 leukemia 135% | MALME-3M melanoma 93.2% | MDA-MB-231 breast 101% | RXF 393 renal 84.6% | SF-268 CNS 103% | SF-295 CNS 98.3% | SF-539 CNS 97.7% | UACC-257 melanoma 107% | M14 melanoma 91.5%

NNC(=O)Nc1ccccc1
inactive: NCI-H23 lung 100% | NCI-H226 lung 95.2% | NCI-H322M lung 96.1% | HOP-62 NSCLC 103% | NCI-H460 lung 104% | HOP-92 NSCLC 90.8% | NCI-H522 lung 107% | A549/ATCC NSCLC 113% | 786-0 renal 99.8% | COLO 205 colon 99.1% | DU-145 prostate 106% | K-562 leukemia 102% | MALME-3M melanoma 99.6% | MDA-MB-231 breast 91.2% | RXF 393 renal 108% | SF-268 CNS 100% | SF-295 CNS 96.3% | SF-539 CNS 97% | UACC-257 melanoma 108% | M14 melanoma 107%

O=[N+]([O-])c1ccc(N/N=C/C2CCCCCC2)c([N+](=O)[O-])c1
inactive: NCI-H23 lung 99.9% | NCI-H226 lung 101% | NCI-H322M lung 78.8% | HOP-62 NSCLC 97% | NCI-H460 lung 94.6% | HOP-92 NSCLC 82.6% | NCI-H522 lung 78.5% | A549/ATCC NSCLC 79.9% | 786-0 renal 96.7% | COLO 205 colon 94.6% | DU-145 prostate 92% | K-562 leukemia 83.4% | MALME-3M melanoma 98% | MDA-MB-231 breast 81.8% | RXF 393 renal 98% | SF-268 CNS 87.4% | SF-295 CNS 98.1% | SF-539 CNS 99.8% | UACC-257 melanoma 96.5% | M14 melanoma 85.1%

Nc1c(Cl)cc2c(c1Br)C(=O)c1ccccc1C2=O
inactive: NCI-H23 lung 88.2% | NCI-H226 lung 99.5% | NCI-H322M lung 96% | HOP-62 NSCLC 101% | NCI-H460 lung 110% | HOP-92 NSCLC 125% | NCI-H522 lung 91.7% | A549/ATCC NSCLC 98.1% | 786-0 renal 105% | COLO 205 colon 104% | DU-145 prostate 121% | K-562 leukemia 83.5% | MALME-3M melanoma 132% | MDA-MB-231 breast 83.3% | RXF 393 renal 110% | SF-268 CNS 108% | SF-295 CNS 104% | SF-539 CNS 84.6% | UACC-257 melanoma 108% | M14 melanoma 108%

Cc1ccc(C(=O)c2ccc(C)cc2)cc1
inactive: NCI-H23 lung 95.9% and 98.3% | NCI-H226 lung 92.4% and 94.6% | NCI-H322M lung 97.2% and 94.3% | HOP-62 NSCLC 92.5% and 98.4% | NCI-H460 lung 101% and 105% | HOP-92 NSCLC 59.2% and 73.7% | NCI-H522 lung 89.3% and 93.6% | A549/ATCC NSCLC 87.9% and 101% | 786-0 renal 90.7% and 99.6% | COLO 205 colon 99.7% | DU-145 prostate 102% and 103% | K-562 leukemia 103% and 110% | MALME-3M melanoma 108% and 93.2% | MDA-MB-231 breast 103% and 106% | RXF 393 renal 88% and 95.8% | SF-268 CNS 94.8% and 98% | SF-295 CNS 94.4% and 103% | SF-539 CNS 85.3% and 97.6% | UACC-257 melanoma 92.6% and 114% | M14 melanoma 101%

C#CCOC(=O)C(N)CS (stereo not given)
inactive: NCI-H23 lung 109% | NCI-H226 lung 99.9% | NCI-H322M lung 97.6% | HOP-62 NSCLC 93.2% | NCI-H460 lung 103% | HOP-92 NSCLC 93.9% | NCI-H522 lung 111% | A549/ATCC NSCLC 118% | 786-0 renal 106% | COLO 205 colon 106% | DU-145 prostate 113% | K-562 leukemia 102% | MALME-3M melanoma 96.6% | MDA-MB-231 breast 84.2% | RXF 393 renal 106% | SF-268 CNS 96.4% | SF-295 CNS 96.5% | SF-539 CNS 86.6% | UACC-257 melanoma 107% | M14 melanoma 97.1%
